Screening data: PubChem, The Scripps Research Institute Molecular Screening Center
The sample as a whole holds a higher share of hits than the screen did.
TTR transcr act – TTR transcription activators in neuroblastoma reporter cells, primary screen, cell-based, luminescence, SH-SY5Y, TTR promoter Gaussia luciferase | 100% = recombinant luciferase protein wells | activation, % at 16.7 µM | 92,000 compounds, 1.3% hits;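 active = activation above the mean of all tested compounds plus 3 SD, cut at about 9.5% in these data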;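 note: cells exposed to compounds for one day before reading; 0% = median of all test compound wells on the plate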
TTR inh HuH7 – TTR promoter reporter inhibitors in hepatoma cells, counter-screen for TTR transcription activator project, cell-based, luminescence, HuH7 hepatoma; shares compounds with TTR transcr act; inhibition, % at 16.7 µM; HuH7 TTR promoter-Gaussia luciferase reporter; 1,100 compounds, 4% hits;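 active = average inhibition above the solvent-only control wells' mean plus 3 SD, cut at about 15% in these data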;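 note: 0% = cells with DMSO only and 100% = cells with inhibitor control FD; inhibitors lower well luminescence so higher value means more inhibition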
TTR act confirm – TTR transcription activators, retest, confirmation, cell-based, luminescence, SH-SY5Y, triplicate; shares compounds with TTR transcr act; SHSY5Y TTR promoter Gaussia luciferase; 100% = purified Lucia enzyme wells, no cells; 1,100 tested, under 10 active; activation, % at 16.7 µM;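 active = mean activation above a set limit taken from the earlier primary screen, cut at about 11% in these data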;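 note: 0% = DMSO-treated cells and 100% = recombinant Lucia luciferase without cells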
An asterisk follows results filed as active.

SMILES	TTR transcr act	others
O=C1C2C3C=CC(C3)C2C(=O)N1c1nccs1 (configuration not stated)	15*	TTR inh HuH7=-6;TTR act confirm=0
Cc1ccccc1NC(=O)C1Cc2ccccc2CN1C(=O)OCc1ccccc1 (configuration not stated)	11*	TTR inh HuH7=-12;TTR act confirm=-1
CCn1c(=O)cc(OCC(=O)Nc2nc(C)cs2)c2ccccc21	11*	TTR inh HuH7=-23;TTR act confirm=0
CC1CN(C2CCCCC2)C(=S)NC1=O (configuration not stated)	2
O=C(NCCc1nc2ccccc2n1C/C=C/c1ccccc1)C1CCCCC1	-1
Cc1ccc(NC(=O)CN2CCc3cc4c(cc3C2C)OCCCO4)cc1C (configuration not stated)	0
CCN1C(=O)N(C)[C@@H](c2ccccc2)C(C(C)=O)=C1C	0
COC(=O)[C@]12C[C@H](CC(=O)NCc3ccc(C)o3)C(=O)N(Cc3ccco3)C1=C[C@H](COCc1ccccc1)O[C@@H]2C	1
COC(=O)c1cc(C#N)c(=O)[nH]c1C	0
CCOC(=O)[C@H]1[C@H]2COc3ccc(C)cc3[C@@H]2N2C(=O)c3cc(OC)c(OC)cc3NC(=O)[C@@]12C	1
CC[C@H]1/C(=C/c2ccccc2)N2C(=O)C[C@H](c3ccccc3)N=C2N1C	3
Cc1cccc(C(=O)OCC(=O)Nc2c(C)n(C)n(-c3ccccc3)c2=O)c1	0
COC(=O)Cn1nc(-c2ccccc2)c2cccc(C(F)(F)F)c21	-1
CN(C)CC#Cc1cncc(C(=O)NNC(=O)Nc2ccc(Cl)cc2)c1	10*	TTR inh HuH7=-14;TTR act confirm=2
COc1ccc(/C=C/C(=O)Nc2ccc(OC)cc2[N+](=O)[O-])cc1	13*	TTR inh HuH7=0;TTR act confirm=2
COc1ccc(C(C)=O)cc1CSc1nnc2c(Cl)cc(Cl)cn12	1
O=C(Nc1c(F)cc(F)cc1Br)c1cc(S(=O)(=O)N2CCN(c3ccccn3)CC2)ccc1F	11*	TTR inh HuH7=1;TTR act confirm=-1
C[C@@H]1CCCN1c1cccc2c1S(=O)(=O)N1CC[C@@H](C1)O2	-1
CCOC(=O)N1CCN(C(=O)c2ccc(CS(=O)Cc3ccc(C)cc3)o2)CC1 (configuration not stated)	2
Cc1c(C(=O)O)cccc1-n1c(C)cc(C=O)c1C	0
CC(C)C(=O)NNC(=O)c1csc(-c2cccs2)n1	-2
Nc1cc(C(=O)OCC(=O)NNC(=O)c2ccccc2F)ccc1Cl	4
Cc1c(C2(O)CCCCC2)[nH]c2ccc(C(F)(F)F)cc12	-4
CCN(C(=O)CSc1nnc(C)n1Cc1ccccc1)C1CCS(=O)(=O)C1 (configuration not stated)	10*	TTR inh HuH7=-5;TTR act confirm=1
COc1cccc(CNC2CCC23CCC(C)CC3)c1 (configuration not stated)	1
SMILES	TTR transcr act	others
Cc1ccccc1CN1CCCCC(NC(=O)C2CCCC2)C1=O (configuration not stated)	0
CCN1CCN(Cc2ccc(NC(=O)c3ccc(C)c(NC(=O)c4cc(-c5ccc(Br)cc5)n[nH]4)c3)cc2C(F)(F)F)CC1	-4
CC(=O)c1ccc(NC(=O)c2ccc(-n3cnnn3)cc2)cc1	0
COC(=O)[C@]12C[C@H](CC(=O)NCc3ccccc3)C(=O)N(Cc3ccc(Cl)cc3Cl)C1=C[C@H](C1CCCC1)O[C@@H]2C	0
Cc1cccc(C(=O)NNC(=O)c2ccccc2C)c1	-2
COC(CNC(=O)[C@H](Cc1ccccc1)NC1(C(=O)NC2CCCCC2)CCCC1)OC	0
COc1ccc2[nH]c3c(c2c1)CCN1C(=O)C(CC(=O)NCCCn2ccnc2)C[C@H](C(=O)N2CCOCC2)[C@@]31C (some centres not stated)	0
C=CCN1C/C(=C/c2ccccc2)N2C(=O)CC(c3ccccc3)N=C12 (configuration not stated)	11*	TTR inh HuH7=-18;TTR act confirm=1
O=C(Nc1ccc(F)cc1)OCc1cn(Cc2ccccc2Cl)nn1	1
COc1ccc(-n2c(=O)c3c4c(sc3n3c(=S)[nH]nc23)CCC4)cc1	-2
CCOC(=O)C1=C(c2ccccc2)OC(N)=C(C#N)C1c1ccco1 (configuration not stated)	13*	TTR inh HuH7=-4;TTR act confirm=0
CC(C)(C)c1ccc(CNc2nc(-c3ccccn3)nnc2-c2ccccc2)cc1	-2
COC(=O)c1ccc(NC(=O)CN2CCN(CCO)CC2)cc1	-1
CCOc1ccc(-n2c(=O)cc(N3CCN(c4ccc(F)cc4)CC3)[nH]c2=O)cc1	1
CCCCNCc1cc(OC)c(OCC(N)=O)cc1Br	1
O=C(Cc1cccc(NC(=O)C2CCN(C(=O)C3CCCC3)CC2)c1)Nc1cccc(C(=O)N2CCOCC2)c1	0
CCCCCC(=O)NC1CCCCN(Cc2ccc(Cl)cc2)C1=O (configuration not stated)	0
O=C(OCc1cn(Cc2ccc(Cl)cc2)nn1)N1CCOCC1	1
CC1(C)CC(=O)C=C(c2ccc(Oc3ccccc3)cc2)C1	-3
CC(C)=CCC[C@](C)(O[C@@H]1O[C@H](CO[C@@H]2OC[C@@H](O)[C@H](O)[C@H]2O)[C@@H](O)[C@H](O)[C@H]1O)C1CC[C@]2(C)C1[C@H](O)CC1[C@@]3(C)CC[C@H](O[C@@H]4O[C@H](CO)[C@@H](O)[C@H](O)[C@H]4O)C(C)(C)C3CC[C@]12C (some centres not stated)	2
Nc1ncnc2c1ncn2CCN1CCOCC1	13*	TTR inh HuH7=-5;TTR act confirm=0
CCN1CCN(Cc2ccc(NC(=O)c3ccc(C)c(NC(=O)c4cccc5[nH]ccc45)c3)cc2C(F)(F)F)CC1	-2
On1c(-c2ccccc2)nc2ccccc21	11*	TTR inh HuH7=-8;TTR act confirm=0
Cc1cccc(CCNC(=O)C2CCN(S(=O)(=O)N3CCOCC3)CC2)c1	-1
O=C(N/N=C/C=C\c1ccco1)c1ccccn1	-1
SMILES	TTR transcr act	others
CC1=C(CC[C@@H](C)CO)OC2CC3C4CCC5CC(O)CCC5(C)C4CC(=O)C3(C)C12 (some centres not stated)	-2
Cc1cc(C)cc(NC(=O)COC(=O)c2cccc(S(=O)(=O)N3CCCCC3)c2)c1	-2
O=C(CN1CCN(S(=O)(=O)c2ccc(Br)cc2)CC1)N/N=C/c1ccncc1	-1
O=C(Nc1cccc([N+](=O)[O-])c1)NN1CCCCCC1	-2
CCc1ccc(CCNC(=O)OC2CC3CC2[C@H]2CCCCN2[C@H]3C)cc1 (some centres not stated)	-1
Cc1ccc2cccc(OCC(=O)N(C)CC(=O)Nc3ccc(F)cc3)c2n1	4
COc1ccc2cc(C(=O)NC3CCCCC3)c(=O)oc2c1	11*	TTR inh HuH7=-5;TTR act confirm=0
CC(C)N1CCCCC(NC(=O)c2ccc(Cl)cc2Cl)C1=O (configuration not stated)	-2
CCOC(=O)[C@@]12CCC3=C1N(CCC3)C(=O)[C@H](CC(=O)N1CCCCC1)C2	0
Cn1c(NC(=O)C2CC2)cc(=O)n(C)c1=O	9.9*	TTR inh HuH7=-7;TTR act confirm=0
Cc1snnc1C(=O)NC(=S)Nc1ccccc1	0
O=C(Nc1ccc(C(O)(C(F)(F)F)C(F)(F)F)cc1)c1ccc(F)cc1Cl	-2
O=C(NCc1ccco1)OC1CCC12CCC(c1ccccc1)CC2 (configuration not stated)	-1
